Laboratory results taken from the supplement of paper PMC11001985.
Unmarked numbers belong to inactive results.

Compound: C#CCNC(=O)CCSSCCC(=O)NCCc1ccc(C=O)c(C=O)c1
Experiment: lysine labeling ratio R10:1 (500 µM / 50 µM probe), SILAC-ABPP in living cells; higher = lower intrinsic lysine reactivity toward the probe, active = 2 or less
Conditions: HeLa; probe concentrations 500 vs 50 µM
How it was run: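 R, given per lysine, is the filtered median high-probe/low-probe MS1 peptide ratio, with the median then taken across forward and reverse replicates. Cells were living SILAC light and heavy HeLa cells in PBS at room temperature, labelled with 50 µM or 500 µM of an alkyne-tagged, disulfide-linked lysine probe. The ceiling applied is 20.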

Chain of UniProt P08069 (P08069 whole entry, looked up): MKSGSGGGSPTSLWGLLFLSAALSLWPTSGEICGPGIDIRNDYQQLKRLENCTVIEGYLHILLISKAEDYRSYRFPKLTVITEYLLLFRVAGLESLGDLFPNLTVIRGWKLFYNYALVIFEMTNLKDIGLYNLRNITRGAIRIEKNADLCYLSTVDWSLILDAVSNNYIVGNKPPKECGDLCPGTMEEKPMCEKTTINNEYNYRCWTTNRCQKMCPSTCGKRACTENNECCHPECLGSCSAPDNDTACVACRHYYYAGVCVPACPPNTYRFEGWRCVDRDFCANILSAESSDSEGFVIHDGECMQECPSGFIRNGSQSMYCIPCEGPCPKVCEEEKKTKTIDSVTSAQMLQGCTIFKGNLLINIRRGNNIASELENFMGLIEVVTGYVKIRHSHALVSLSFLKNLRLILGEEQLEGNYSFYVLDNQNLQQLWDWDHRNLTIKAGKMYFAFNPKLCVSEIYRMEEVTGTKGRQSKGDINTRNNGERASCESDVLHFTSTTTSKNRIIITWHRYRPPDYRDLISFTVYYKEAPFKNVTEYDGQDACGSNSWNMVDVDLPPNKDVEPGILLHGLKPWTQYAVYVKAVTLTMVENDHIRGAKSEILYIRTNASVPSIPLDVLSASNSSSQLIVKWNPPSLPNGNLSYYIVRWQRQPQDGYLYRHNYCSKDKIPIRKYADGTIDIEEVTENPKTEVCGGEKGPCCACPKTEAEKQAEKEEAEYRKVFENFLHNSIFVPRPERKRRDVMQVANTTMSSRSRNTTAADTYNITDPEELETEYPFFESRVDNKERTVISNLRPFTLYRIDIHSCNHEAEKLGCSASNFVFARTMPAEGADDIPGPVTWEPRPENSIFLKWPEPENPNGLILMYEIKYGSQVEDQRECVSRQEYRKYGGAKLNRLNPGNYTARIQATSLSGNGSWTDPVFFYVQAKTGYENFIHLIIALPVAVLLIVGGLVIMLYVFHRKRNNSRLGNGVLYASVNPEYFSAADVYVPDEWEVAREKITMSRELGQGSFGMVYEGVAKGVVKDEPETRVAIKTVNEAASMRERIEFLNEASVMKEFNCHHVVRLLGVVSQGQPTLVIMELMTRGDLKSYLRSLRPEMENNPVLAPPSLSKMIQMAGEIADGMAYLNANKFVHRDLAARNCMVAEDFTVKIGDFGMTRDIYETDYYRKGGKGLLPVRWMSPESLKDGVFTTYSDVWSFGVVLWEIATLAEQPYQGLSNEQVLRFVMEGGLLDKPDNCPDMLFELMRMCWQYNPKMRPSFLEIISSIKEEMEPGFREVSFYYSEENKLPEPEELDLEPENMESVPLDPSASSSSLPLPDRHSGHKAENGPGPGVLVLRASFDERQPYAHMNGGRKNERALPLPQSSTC
Chain of UniProt Q8N441 (Q8N441 whole entry): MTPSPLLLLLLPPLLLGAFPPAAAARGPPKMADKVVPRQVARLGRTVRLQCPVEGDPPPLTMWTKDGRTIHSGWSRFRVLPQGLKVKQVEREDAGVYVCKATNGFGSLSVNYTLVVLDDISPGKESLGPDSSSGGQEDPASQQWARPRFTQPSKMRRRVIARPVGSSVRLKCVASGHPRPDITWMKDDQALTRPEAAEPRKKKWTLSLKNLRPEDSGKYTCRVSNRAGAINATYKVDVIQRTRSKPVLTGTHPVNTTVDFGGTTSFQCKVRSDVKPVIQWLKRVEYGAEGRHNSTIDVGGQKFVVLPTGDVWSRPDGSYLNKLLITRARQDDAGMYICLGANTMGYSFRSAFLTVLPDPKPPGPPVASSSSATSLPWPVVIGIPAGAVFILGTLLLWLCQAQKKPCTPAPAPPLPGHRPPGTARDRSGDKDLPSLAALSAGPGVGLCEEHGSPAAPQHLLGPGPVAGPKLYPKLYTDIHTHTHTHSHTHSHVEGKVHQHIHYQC
Chain of UniProt O00220 (O00220 whole entry): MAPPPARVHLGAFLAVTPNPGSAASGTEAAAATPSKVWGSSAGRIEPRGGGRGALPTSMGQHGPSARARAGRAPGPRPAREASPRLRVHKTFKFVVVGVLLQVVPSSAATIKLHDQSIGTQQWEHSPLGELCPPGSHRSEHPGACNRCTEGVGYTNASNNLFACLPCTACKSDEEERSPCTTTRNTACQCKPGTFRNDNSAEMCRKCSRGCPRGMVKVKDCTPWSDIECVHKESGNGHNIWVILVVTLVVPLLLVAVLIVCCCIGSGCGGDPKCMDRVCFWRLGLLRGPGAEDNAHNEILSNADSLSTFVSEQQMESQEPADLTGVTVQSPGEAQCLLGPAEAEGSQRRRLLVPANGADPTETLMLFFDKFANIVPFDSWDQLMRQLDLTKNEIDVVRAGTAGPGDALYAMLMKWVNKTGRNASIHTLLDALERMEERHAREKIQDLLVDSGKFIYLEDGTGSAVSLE
Chain of UniProt P49773 (P49773 whole entry): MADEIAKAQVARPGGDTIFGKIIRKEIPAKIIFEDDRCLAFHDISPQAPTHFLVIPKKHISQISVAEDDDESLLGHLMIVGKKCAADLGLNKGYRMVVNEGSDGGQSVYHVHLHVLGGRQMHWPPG
Chain of UniProt O14828 (O14828 whole entry): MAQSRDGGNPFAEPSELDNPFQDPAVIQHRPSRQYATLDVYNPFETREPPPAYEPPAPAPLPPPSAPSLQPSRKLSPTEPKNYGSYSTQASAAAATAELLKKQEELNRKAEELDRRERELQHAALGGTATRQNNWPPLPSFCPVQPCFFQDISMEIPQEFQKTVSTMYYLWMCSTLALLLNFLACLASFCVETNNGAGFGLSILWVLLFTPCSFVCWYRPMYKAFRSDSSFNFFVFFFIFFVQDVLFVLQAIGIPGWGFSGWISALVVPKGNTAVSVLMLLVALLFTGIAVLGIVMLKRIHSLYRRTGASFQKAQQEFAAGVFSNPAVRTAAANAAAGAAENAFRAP
Chain of UniProt P23229 (P23229 whole entry): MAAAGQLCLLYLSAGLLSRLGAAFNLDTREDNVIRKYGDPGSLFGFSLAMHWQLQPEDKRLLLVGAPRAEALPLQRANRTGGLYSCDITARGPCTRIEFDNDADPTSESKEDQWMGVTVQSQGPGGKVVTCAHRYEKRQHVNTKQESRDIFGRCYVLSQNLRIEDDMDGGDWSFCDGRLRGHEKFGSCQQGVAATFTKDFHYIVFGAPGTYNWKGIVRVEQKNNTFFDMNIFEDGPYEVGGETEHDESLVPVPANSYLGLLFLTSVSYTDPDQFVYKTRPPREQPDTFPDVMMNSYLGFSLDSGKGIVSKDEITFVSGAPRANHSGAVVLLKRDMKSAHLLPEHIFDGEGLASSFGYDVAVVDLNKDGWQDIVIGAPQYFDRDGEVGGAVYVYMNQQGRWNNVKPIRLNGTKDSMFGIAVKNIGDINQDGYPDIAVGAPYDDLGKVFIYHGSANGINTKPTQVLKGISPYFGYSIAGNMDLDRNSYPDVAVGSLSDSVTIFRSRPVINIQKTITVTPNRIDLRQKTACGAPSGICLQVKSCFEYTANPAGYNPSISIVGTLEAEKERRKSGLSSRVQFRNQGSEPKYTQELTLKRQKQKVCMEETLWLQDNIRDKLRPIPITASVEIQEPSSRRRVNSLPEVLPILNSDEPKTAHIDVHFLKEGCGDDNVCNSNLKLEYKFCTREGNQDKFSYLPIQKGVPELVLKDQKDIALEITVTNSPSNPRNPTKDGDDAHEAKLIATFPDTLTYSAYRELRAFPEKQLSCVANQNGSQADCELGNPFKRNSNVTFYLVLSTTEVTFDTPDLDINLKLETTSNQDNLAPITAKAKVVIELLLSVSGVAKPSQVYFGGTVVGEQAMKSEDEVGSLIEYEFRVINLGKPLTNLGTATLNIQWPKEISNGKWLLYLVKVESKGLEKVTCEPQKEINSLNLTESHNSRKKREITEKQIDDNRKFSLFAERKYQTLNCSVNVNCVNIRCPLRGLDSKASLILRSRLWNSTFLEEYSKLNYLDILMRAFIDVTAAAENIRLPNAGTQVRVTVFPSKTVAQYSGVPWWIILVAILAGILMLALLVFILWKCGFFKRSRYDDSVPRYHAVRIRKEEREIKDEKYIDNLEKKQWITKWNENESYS
Chain of UniProt Q08J23 (Q08J23 whole entry): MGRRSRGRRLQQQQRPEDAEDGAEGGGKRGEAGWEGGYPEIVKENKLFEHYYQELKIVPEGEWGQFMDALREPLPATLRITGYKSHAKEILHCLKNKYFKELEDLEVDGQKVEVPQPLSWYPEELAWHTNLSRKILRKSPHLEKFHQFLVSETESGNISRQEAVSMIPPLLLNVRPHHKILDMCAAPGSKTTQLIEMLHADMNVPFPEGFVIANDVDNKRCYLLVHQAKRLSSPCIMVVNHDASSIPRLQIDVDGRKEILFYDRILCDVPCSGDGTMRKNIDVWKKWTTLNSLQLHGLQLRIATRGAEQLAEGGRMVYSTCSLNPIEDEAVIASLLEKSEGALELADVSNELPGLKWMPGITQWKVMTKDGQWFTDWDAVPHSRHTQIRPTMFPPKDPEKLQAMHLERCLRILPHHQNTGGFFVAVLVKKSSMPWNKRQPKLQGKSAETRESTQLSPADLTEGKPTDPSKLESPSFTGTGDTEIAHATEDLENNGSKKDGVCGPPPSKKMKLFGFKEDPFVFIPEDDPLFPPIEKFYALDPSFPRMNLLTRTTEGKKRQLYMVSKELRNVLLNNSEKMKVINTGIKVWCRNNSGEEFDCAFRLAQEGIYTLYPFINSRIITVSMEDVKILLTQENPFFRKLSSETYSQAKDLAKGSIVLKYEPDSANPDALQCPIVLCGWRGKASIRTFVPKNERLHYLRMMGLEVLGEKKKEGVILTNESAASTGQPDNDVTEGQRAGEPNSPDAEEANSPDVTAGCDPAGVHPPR
Chain of UniProt P05198 (P05198 whole entry): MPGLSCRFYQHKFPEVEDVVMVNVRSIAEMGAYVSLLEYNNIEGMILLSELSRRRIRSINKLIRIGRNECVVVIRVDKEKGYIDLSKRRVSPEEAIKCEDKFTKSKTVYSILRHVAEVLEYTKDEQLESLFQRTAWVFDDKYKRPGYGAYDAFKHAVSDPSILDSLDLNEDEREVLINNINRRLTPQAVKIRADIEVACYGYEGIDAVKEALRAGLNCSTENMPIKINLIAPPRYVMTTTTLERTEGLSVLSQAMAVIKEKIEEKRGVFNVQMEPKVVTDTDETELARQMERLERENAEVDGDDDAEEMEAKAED

Target	lysine labeling ratio R10:1
SPTAN1 (lysine site: K2195) (UniProt Q13813)	1.91 (active)
SUB1 (lysine site: K41) (UniProt P53999)	1.41 (active)
TNFRSF10A (lysine site: K191) (UniProt O00220)	6.6
HNRNPU (lysine site: K565) (UniProt Q00839)	3.39
SCAMP3 (lysine site: K102) (UniProt O14828)	1.06 (active)
SMC2 (lysine site: K222) (UniProt O95347)	1.74 (active)
UniProt Q9UHI8 (lysine site: K655)	2.17
EIF2S1 (lysine site: K190) (UniProt P05198)	2.9
XRCC5 (lysine site: K481) (UniProt P13010)	1.45 (active)
PTPRM (lysine site: K231) (UniProt P28827)	1.53 (active)
TXN (lysine site: K96) (UniProt P10599)	2.11
GPI (lysine site: K34) (UniProt P06744)	2.53
UniProt O95980 (lysine site: K684)	1.24 (active)
UniProt Q15149 (lysine site: K2309)	2.6
IGF1R (lysine site: K667) (UniProt P08069)	1.28 (active)
ITGA6 (lysine site: K615) (UniProt P23229)	6.91
ENO1 (lysine site: K406) (UniProt P06733)	10
WNT5A (lysine site: K348) (UniProt P41221)	1.98 (active)
FAT4 (lysine site: K2221) (UniProt Q6V0I7)	4.75
GOT2 (lysine site: K73) (UniProt P00505)	3.72

Target	lysine labeling ratio R10:1
LMAN1 (lysine site: K407) (UniProt P49257)	3.11
MCAM (lysine site: K185) (UniProt P43121)	3.4
LDLR (lysine site: K783) (UniProt P01130)	3.22
SUB1 (lysine site: K39) (UniProt P53999)	1.42 (active)
HINT1 (lysine site: K30) (UniProt P49773)	1.48 (active)
TGFBI (lysine site: K676) (UniProt Q15582)	3.4
PTGFRN (lysine site: K522) (UniProt Q9P2B2)	2.13
GPRC5A (lysine site: K16) (UniProt Q8NFJ5)	6.52
NSUN2 (lysine site: K257) (UniProt Q08J23)	1.71 (active)
PICALM (lysine site: K324) (UniProt Q13492)	1.36 (active)
SLC3A2 (lysine site: K217) (UniProt P08195)	7.33
UniProt P60842 (lysine site: K146)	3.63
UniProt Q13131 (lysine site: K56)	14.5
FH (lysine site: K80) (UniProt P07954)	1.86 (active)
HMGN2 (lysine site: K18) (UniProt P05204)	2.09
VASN (lysine site: K333) (UniProt Q6EMK4)	1.84 (active)
PTPRF (lysine site: K204) (UniProt P10586)	4.93
UniProt Q8N441 (lysine site: K218)	1.33 (active)
IGF1R (lysine site: K47) (UniProt P08069)	3.62
FRAS1 (lysine site: K2521) (UniProt Q86XX4)	2.03
